Source: PubChem BioAssay
Hits are enriched below; roughly 20% of the tested compounds scored in any of these assays.
Cycloheximide cs – Cycloheximide Counterscreen for Small Molecule Inhibitors of Shiga Toxin | AID 2314, 2010 | actives 12% (n = 300,000) | max response, % | cell reporter, cycloheximide protein synthesis inhibition counterscreen; in the data active means max response mostly above about 13%, no sharp cut-off; inactive means mostly below about 14%; further: read at 38.3 µM for the half of the compounds with a filed dose
Pf growth 48h – Primary qHTS for delayed death inhibitors of the malarial parasite plastid, 48 hour incubation; P. falciparum luciferase growth in erythrocytes, 48 h; actives 5.9% (n = 310,000); Potency, µM (doses to about 28.7 µM), usual class: inhibitors
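Luminescence readout; reporter = integrated firefly luciferase in P. falciparum. RBC culture at 2% hematocrit, 0.1% parasitemia final, 37 C/5% CO2; decreased signal taken as growth inhibition.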
HCMV antiviral – qHTS Assay for inhibitors of the human cytomegalovirus (HCMV) | activity change, negative = inhibition, % at 57.5 µM | actives 4.5% (n = 410,000) | HFF cells, HCMV-luciferase reporter, 72 h; hits give low values; in the data active means activity change below about -60%; inconclusive means no clear call, values can overlap the other calls; inactive means above about -39%
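Screen run at 2 compound doses on HFFs infected with reporter HCMV, MOI 1 PFU/cell. Luciferase activity from cell lysates at 72 h post infection gave inhibition relative to buffer-only and Salinomycin wells.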
Pf growth 96h – Primary qHTS for delayed death inhibitors of the malarial parasite plastid, 96 hour incubation. P. falciparum luciferase reporter growth, 96 h. Potency, µM (highest dose often 28.7 µM), usual class: inhibitors. actives 6.9% (n = 320,000). AID 504834, 2011
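Two-generation exposure (96 h) targets delayed-death phenotype. Reporter parasites carrying integrated firefly luciferase, in red cells at 2% hematocrit and 0.05% parasitemia final, kept at 37 C, 5% CO2; luminescence loss indicates inhibition.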
Shiga toxin inh – A qHTS for Small Molecule Inhibitors of Shiga Toxin; Vero cells, Shiga toxin protein synthesis inhibition reporter; inhibition, % at 38.7 µM; actives 9.2% (n = 290,000); in the data active means inhibition mostly above about 28%, no sharp cut-off; inactive means mostly below about 43%
A number is an active result; - = inactive; ? = inconclusive; . = not tested or not shown; ! = not confirmed by another sample; [ ] = remark or other dose. Unless noted, the call rests on the fitted dose curve; in most records, active means well fitted inhibition curve with a large enough effect; inconclusive means small, poorly fitted or top-dose-only effect, or another doubt; inactive means no such curve, though single readings can be large or run the other way.

SMILES	Cycloheximide cs	Pf growth 48h	HCMV antiviral	Pf growth 96h	Shiga toxin inh
CCOc1ccc(C(=O)N/N=C/c2ccc(SC)cc2)cc1	-	-	-	?	-
CC(C)COC(=O)c1cc(=O)[nH]c2ccccc12	-	-	-	-	-
CO/N=C/c1cc([N+](=O)[O-])ccc1Sc1ccc(C)cc1	-	?	-	-	-
COc1cc(C)ccc1Oc1ccc2c(-c3ccccc3)noc2n1	.	.	-	.	.
COc1ccc(CNC(=O)c2ccc3c(c2)N(C)C(=O)C2CCCCN32)cc1OC (stereo not given)	.	.	-	.	.
COc1ccc(C(=O)NCCc2nnc3ccc(SCC(=O)Nc4ccccc4)nn23)cc1	43.9	-	.	-	73.4
Cc1ccc(CNC(=O)c2cccc(Nc3nc4ccccc4n4nnnc34)c2)cc1	.	.	-	.	.
CC(C)(C)c1ccccc1OCCCCN1CCCC1	-	.	-	.	-
Cc1nc2sc(C(=O)c3ccccc3)c(N)c2c(C)c1C	24.2	-	-	-	-
Clc1ccccc1C1NCc2ccccc2-n2cccc21 (stereo not given)	-	-	-	?	-
Nc1nc(N)c2c(ccc3nccc32)[nH]1	-	1.65µM	-95.8	3.7µM	-
O=C(CSc1ccccn1)N/N=C/c1c[nH]c2ccccc12	14	-	-	?	-
COc1cc(NC(=O)c2nn(-c3ccc(F)cc3)c(=O)n(C)c2=O)cc(OC)c1OC	.	.	-	.	.
COc1ccccc1C(=O)N1CCc2ccccc21	-	-	-	-	-
CCOc1ccc(CNC(=O)CCc2cn(C)c3ccccc23)cc1	-	-	-	-	-
O=C(NCCc1ccccc1)c1cc(=O)[nH]c2ccccc12	-	-	-60	-	-
CC(C)n1nnnc1C1c2ccccc2C(=O)N1Cc1ccc(F)cc1 (stereo not given)	.	.	-	.	.
Cc1ccc(-c2nc(C(=O)NCC3CCCO3)cc3c2[nH]c2ccccc23)cc1 (stereo not given)	-	7.4µM	-95	?	-
COc1ccccc1/C=N/Nc1nccnc1Cl	35	.	-	-	66
COc1cccc(/C=N/Nc2ncccc2[N+](=O)[O-])c1OC	-	-	-	-	-
COc1ccc(CNC(=O)CN(Cc2ccccc2)C(=O)CCC(=O)Nc2ccccn2)cc1	-	-	-	-	-
COCCN(Cc1ccccc1)C(=O)C1CCN(S(=O)(=O)c2ccc3c(c2)OCCO3)CC1	.	?	-	11.7µM	.
COc1cccc(/C=C2/SC(=O)N(C)C2=O)c1OCc1ccc(C(=O)O)cc1	-	-	?	-	-
CCCCCCCn1c2c(c(=N)c3c1CCC3)CCCC2	-	0.29µM	-95	-	-
CN1CCN(C2CN(Cc3cn(Cc4ccc(Cl)cc4)nn3)S(=O)(=O)C2)CC1 (stereo not given)	.	.	-	.	.
SMILES	Cycloheximide cs	Pf growth 48h	HCMV antiviral	Pf growth 96h	Shiga toxin inh
Cc1noc(C)c1COc1ccccc1C(=O)N(C)CC(=O)Nc1ccc(F)cc1	.	-	-	-	.
CCOC(=O)N/N=C\c1ccccc1OC/C=C/c1ccccc1	34.1	2.94µM	-	-	54.9
Cc1ccc(/C=N/NC(=O)CCn2nc(C)cc2C)c(C)c1	-	-	?	-	-
CCOC(=O)C1C(=O)NC(c2ccccc2)=NC1c1ccc(OC)cc1 (stereo not given)	-	?	-	-	-
Cc1c(C(=O)Nc2ccc(C(F)(F)F)cc2)sc2ncn(CC(=O)N3CCN(c4ccccn4)CC3)c(=O)c12	-	-	-	?	-
COC(=O)C[C@]1(C(=O)OC)CN(C#N)N(c2ccc(Cl)cc2)C12c1ccccc1-c1ccccc12	-	3.7µM	-102	3.7µM	-
CCOc1cccc(-c2nn3c(-c4cc(C)[nH]n4)nnc3s2)c1	-	?	-	1.65µM	-
CC(=O)OCC(NC(=O)C(C)NC(=O)OC(C)(C)C)C1OC(n2cc(F)c(=O)[nH]c2=O)C(OC(C)=O)C1OC(C)=O (stereo not given)	-	.	.	.	-
O=C(CN1C2CCC1CC(O)(c1cccnc1)C2)Nc1ccc2c(c1)OCO2 (stereo not given)	-	-	-	8.28µM	-
C[C@@H](NC(=O)c1nc[nH]c1C(=O)N[C@@H](Cc1ccccc1)C(=O)OC(C)(C)C)c1ccccc1	-	?	-	?	-
O=[N+]([O-])c1cccc2c([As](=O)(O)O)cccc12	-	0.738µM	-73.5	0.465µM	-
CCn1c(=O)c(C(=O)Nc2ncccc2O)c(O)c2ccccc21	-	-	-	?	.
O=C(Cc1ccc(NC(=O)N2CCCCc3ccccc32)cc1)NCc1cccc(Br)c1	.	.	-	.	.
O=c1[nH]c2ccccc2n1C1CCN(C(c2ccccc2)c2nnnn2-c2ccc3c(c2)OCCO3)CC1 (stereo not given)	.	.	-86	.	.
COc1cccc(N=Nc2c(O)[nH]c(=S)[nH]c2=O)c1	31	-	?	?	47
N#Cc1cc(S(=O)(=O)c2ccc(F)cc2)c(N)[nH]c1=O	-	-[1.15 µM]	-70	?	-
O=C(COC(=O)CCSc1ccccc1)Nc1ccccc1Br	.	.	-	.	.
CCCCCCn1c(=O)c(C(=O)Nc2nc(CC(=O)OCC)cs2)c(O)c2ccccc21	-	12µM	-	-	-
CC(=O)Nc1cccc(Oc2ncnc3scc(-c4ccc(C)cc4)c23)c1	-	-	-66.3	?	-
COc1ccc(NC(=O)c2oc3ccccc3c2NC(=O)C2CC2)cc1OC	-	?	-	12µM	-
COc1ccc2c3n(nc2c1)CCN=C3c1cc(Cl)c(N)c(Cl)c1	.	13µM	-	?	.
COc1cccc(N2C(=O)CC(NNc3nc4ccccc4s3)C2=O)c1 (stereo not given)	-	-	-	-	-
COc1ccnc(Oc2ccc(C)cc2C)c1C#N	18	-	-	-	-
CCOc1ccc(N2C(=O)CS(=O)(=O)C23C(=O)N(Cc2cccc(Cl)c2)c2ccccc23)cc1 (stereo not given)	.	.	-	.	.
Nc1ccc2ncccc2c1	48	?	-	?	136
SMILES	Cycloheximide cs	Pf growth 48h	HCMV antiviral	Pf growth 96h	Shiga toxin inh
Clc1cc(Cl)c2nc(N3CCCCC3)sc2c1	34	-	-	-	72
N#Cc1cc2c(nc1SCC(=O)Nc1nccs1)CCCCC2	49	-	-	-	94
Cc1ccnn1CC(=O)N/N=C/c1c[nH]c2ccccc12	-	-	-	-	-
Fc1ccccc1/C=N/Nc1ncnc2nc[nH]c12	48.9	-	-	-	138.6
COC(=O)C1C(O)CCC2CN3CCc4c([nH]c5ccccc45)C3CC21 (stereo not given)	-	-	-	-	-
COc1cc(/C=N/NC(=O)c2cc(-c3cccc(OC(C)C)c3)nc3ccccc23)ccc1O	.	.	-61	.	.
CC(C)CC(=O)Nc1ccc(S(=O)(=O)N2CC3CC(C2)c2cccc(=O)n2C3)cc1 (stereo not given)	.	-	-	-	.
Cc1nc2sc(-c3ccccc3)nn2c(=O)c1Br	56.2	-	-	-	94.3
Cc1ccc(CNC(=O)Cn2cnc(C(=O)Nc3ccc(C)c(C)c3)n2)o1	.	.	-	.	.
CCCCCCn1c(=O)n2n(c1=O)[C@@H]1CN(S(=O)(=O)c3ccc(C)cc3)C[C@]1(O)[C@@H](OC(=O)NC1CCCC1)C2	.	.	-	.	.
Brc1ccccc1CNCCc1ccc2c(c1)OCO2	-	-	-	12µM	-
C[C@@]12C(=O)Nc3cc(Cl)ccc3C(=O)N1[C@H]1c3cc(Br)ccc3OC[C@@H]1[C@@H]2c1ccccc1	.	9.3µM	-64	9.3µM	.
COc1ccc(C2CC(O)(c3ccccc3)Oc3cc(OC)cc(OC)c32)cc1 (stereo not given)	22!	?	-	?	-
